Compound activity as filed in PubChem.
Most compounds without a hit are left out; they make up all but 2.4% or so of the library.
NOD2-RIPK2 inh: NOD2-RIPK2 binding disruptors in cells, primary screen, fluorescence, CHO cells, BLA complementation | Receptor-interacting serine/threonine-protein kinase 2 (Homo sapiens), O43353 | CCF4 ratio | inhibition, % at 4.98 µM | 0.38% of 360,000 active; in the data active = inhibition above about 21%;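 note: 0% = vehicle only and 100% = reference blocker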
TLR9-MyD88 inh: inhibitors of TLR9-MyD88 association in cells, primary screen, cell-based, CHO, BLA complementation, fluorescence; CCF4 FRET ratio; 0.21% of 340,000 active; inhibition, % at 4.98 µM; Toll-like receptor 9 (Homo sapiens) + Myeloid differentiation primary response protein …;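 active = inhibition above the mean over all tested compounds plus 3 SD, cut at about 21% in these data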;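 note: 0% = DMSO only wells and 100% = clavulanate BLA inhibitor control wells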
TLR4-MyD88 BLA: inhibitors of TLR4-MyD88 association in cells, primary screen, cell-based, HeLa CL3-4, BLA complementation, FRET ratio. 0.18% of 200,000 active. HeLa CL3-4 TLR4/MyD88 BLA complementation. Toll-like receptor 4 (Homo sapiens) + Myeloid differentiation primary response protein …. inhibition, % at 8.4 µM; in the data active = inhibition above about 25%;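 note: 0% = vehicle and 100% = reference inhibitor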
Target sequence (O00206 whole entry, looked up): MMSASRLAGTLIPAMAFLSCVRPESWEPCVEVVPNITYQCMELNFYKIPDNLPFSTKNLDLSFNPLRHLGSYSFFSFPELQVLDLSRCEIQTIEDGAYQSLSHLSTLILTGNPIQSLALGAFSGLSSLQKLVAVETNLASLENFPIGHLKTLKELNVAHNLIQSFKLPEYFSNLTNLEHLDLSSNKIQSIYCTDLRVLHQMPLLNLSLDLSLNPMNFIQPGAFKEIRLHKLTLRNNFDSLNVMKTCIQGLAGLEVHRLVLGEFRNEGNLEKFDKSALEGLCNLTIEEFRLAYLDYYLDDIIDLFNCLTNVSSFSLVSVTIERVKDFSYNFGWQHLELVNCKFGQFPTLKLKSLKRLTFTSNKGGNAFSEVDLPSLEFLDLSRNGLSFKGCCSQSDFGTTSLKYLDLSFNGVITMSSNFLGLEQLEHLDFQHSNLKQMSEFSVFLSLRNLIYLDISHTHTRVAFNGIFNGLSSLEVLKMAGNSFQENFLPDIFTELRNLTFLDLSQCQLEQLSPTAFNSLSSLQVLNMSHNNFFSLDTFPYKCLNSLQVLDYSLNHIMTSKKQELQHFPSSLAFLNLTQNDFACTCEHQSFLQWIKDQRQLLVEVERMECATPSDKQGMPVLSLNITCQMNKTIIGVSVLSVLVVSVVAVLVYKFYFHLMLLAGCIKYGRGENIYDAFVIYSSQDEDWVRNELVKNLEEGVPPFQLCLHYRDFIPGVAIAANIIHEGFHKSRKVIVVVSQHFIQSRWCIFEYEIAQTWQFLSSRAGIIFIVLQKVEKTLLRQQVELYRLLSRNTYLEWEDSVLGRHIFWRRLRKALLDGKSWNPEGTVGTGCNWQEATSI
Target sequence (Q99836 whole entry, looked up): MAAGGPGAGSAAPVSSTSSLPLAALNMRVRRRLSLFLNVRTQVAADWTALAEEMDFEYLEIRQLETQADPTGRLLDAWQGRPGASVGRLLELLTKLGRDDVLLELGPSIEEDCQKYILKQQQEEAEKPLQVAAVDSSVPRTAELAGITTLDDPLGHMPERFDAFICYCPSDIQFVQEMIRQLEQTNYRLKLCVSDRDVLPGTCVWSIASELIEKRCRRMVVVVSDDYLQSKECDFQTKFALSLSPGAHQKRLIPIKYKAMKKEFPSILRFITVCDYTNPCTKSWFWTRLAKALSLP
m5-HT2A agonist: mouse Htr2a agonists via beta-arrestin recruitment, primary screen, cell-based, luminescence | 0.66% of 360,000 active | 5-hydroxytryptamine receptor 2A (Mus musculus), P35363 | CHO-K1 mHTR2A beta-arrestin complementation; percent of 30 µM serotonin response | activation, % at 7.6 µM;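 active = activation above a run cutoff, the mean activation of all tested compounds plus 3 SD, cut at about 14% in these data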;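 note: 0% = plate median of compound wells and 100% = 30 µM serotonin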
TMEM16A inh: TMEM16A chloride channel inhibitors, primary screen, cell-based, HTS; 1.2% of 310,000 active; normalized B-score (activity score, 25-100; higher = stronger inhibition) at 10 µM; HEK293 TMEM16A/YFP iodide influx fluorescence, ionomycin;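 active = ratio plate-corrected score three or more library SD toward inhibition, starting fluorescence score within five deviations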;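 note: score derived from kinetic fluorescence span divided by baseline fluorescence per well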
TMEM16A act: TMEM16A chloride channel activators or potentiators, primary screen, cell-based, HTS | Anoctamin-1 (Mus musculus), Q8BHY3 | HEK293 TMEM16A/YFP-H148Q/I152L, iodide quench fluorescence; active compounds read low | B-score at 10 µM | 0.3% of 340,000 active;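 active = fluorescence-ratio B-score plate-corrected deviation score at least 3 library SD below zero, with starting fluorescence score within 5 deviations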;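 note: channel opened by trigger with iodide after compound preincubation; score built on the fluorescence ratio of max minus min over baseline; more negative score means more quench and so TMEM16A activation or potentiation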
NOD2-RIPK2 conf: NOD2-RIPK2 binding disruptors, retest, confirmation, fluorescence, CHO cells, BLA complementation, triplicate; inhibition, % at 4.98 µM; 70% of 1,200 active; CCF4 FRET; shares compounds with NOD2-RIPK2 inh;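 active = mean inhibition across replicates above a set limit taken from the earlier primary screen, cut at about 21% in these data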;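 note: 0% = DMSO-only wells and the high end = clavulanate BLA-blocked wells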
BLA counter: counter-screen for NOD2-RIPK2 interaction inhibitors: BLA reporter; shares compounds with NOD2-RIPK2 inh; CHO BLA reporter, CCF4 FRET ratio, counterscreen; inhibition, % at 4.98 µM; 57% of 1,200 active; AID 624371;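 active = mean inhibition above the low-control mean inhibition plus three low-control SD, cut at about 11% in these data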;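 note: 0% = DMSO only wells and 100% = clavulanate high control wells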
Active calls of the source: *; i = inactive; / = no result shown.

SMILES	NOD2-RIPK2 inh	TLR9-MyD88 inh	TLR4-MyD88 BLA	m5-HT2A agonist	TMEM16A inh	TMEM16A act	NOD2-RIPK2 conf	BLA counter
OCCNC(=S)Nc1ccc2nsnc2c1	5.5	-1.9	-7.4	-2.0	i	i	/	/
Cc1ccccc1NC(=O)C1C2CC/C=C\CCC21 (configuration not stated)	27.1*	-4.8	-15.4	0.4	i	i	-0.5	-2.4
O=C1C(=C(c2ccccc2)N2CCOCC2)Cc2ccccc21	83.7*	14.6	/	-6.1	/	/	85.2*	6.0
COc1ccc(/C=C2\N=C(SC)SC2=O)cc1OC	1.0	4.4	-13.0	7.3	i	i	/	/
O=c1c(O)c(-c2ccccc2)oc2cc(O)ccc12	24.6*	/	/	4.0	/	/	32.1*	29.4*
CC(C)c1nnc(NC(=O)CCS(=O)(=O)c2nc(-c3cccs3)cc(C(F)(F)F)n2)s1	40.9*	17.4	11.9	-3.0	i	i	11.0	8.8
Fc1ccc(/C=C2\CCCC3=C2Nc2ncnn2C3c2ccc(F)cc2)cc1 (configuration not stated)	25.8*	4.9	-9.8	5.4	i	i	10.6	13.9*
CCC1CCCCN1CCNC(=O)C1CCCN(S(=O)(=O)c2cccc3nsnc23)C1 (configuration not stated)	-10.4	-6.6	/	-1.7	i	i	/	/
Nc1nc2ncccn2c1-c1ccc(C(F)(F)F)cc1	25.4*	/	/	-1.4	/	/	27.7*	34.5*
Cc1ccc(S(=O)(=O)CCC(=O)c2cccc([N+](=O)[O-])c2)cc1	22.4*	-10.9	/	-4.3	i	i	38.5*	1.4
Cc1ccccc1-n1ncc(C(C)NS(=O)(=O)c2ccccc2Cl)c1C (configuration not stated)	-5.0	-0.2	/	-6.8	i	i	/	/
COc1ccc(C(=O)Nc2nnc(SCC(=O)NCc3ccco3)s2)c(OC)c1	-1.9	5.6	/	-6.8	i	i	/	/
CCc1cccc(CC)c1N1C(=O)C2=C(SCCCS2)C1=O	39.7*	16.2	/	-0.3	/	/	35.3*	38.0*
COc1cccc(-c2cccc3c2NC(=O)C3(C)Cc2cccc(F)c2)c1 (configuration not stated)	0.6	/	/	-5.6	/	/	/	/
Cc1[nH]c(=S)[nH]c(=O)c1CCCO	1.5	-9.6	-9.3	4.3	i	i	/	/
C[C@]12c3[nH]c4ccccc4c3CCN1C(=O)C(CC(=O)NCC13CC4CC(CC(C4)C1)C3)C[C@@H]2C(=O)N1CCCCC1 (some centres not stated)	0.8	-9.5	/	5.8	/	i	/	/
Cc1ccc(C(=O)c2c(C)oc3c2C(=O)C(=O)c2ccccc2-3)cc1	24.0*	13.3	-16.0	2.5	25*	-17.9*	24.4*	3.2
CN(C)c1nc(Oc2ccc(C(=O)OCC(=O)Nc3ccccc3)cc2)nc(N(C)C)n1	9.7	-3.7	3.2	8.3	i	i	/	/
Cc1ccc(NC(=O)CN2C(=O)S/C(=C\c3ccc(-c4cccc(C(=O)O)c4C)o3)C2=O)cc1	/	/	3.0	/	i	/	/	/
Cc1ccnc(N/C=C(\C#N)c2nc(-c3cccc(Br)c3)cs2)c1	27.0*	15.2	8.0	-5.0	i	i	30.0*	29.7*
CCOC(=O)CSc1nc(C)c(CC)c(C)c1C(N)=O	-4.8	7.1	-7.3	-2.4	i	i	/	/
COCc1cc(C)nc(SCC(=O)Nc2ccccc2N2CCOCC2)c1C#N	-5.6	2.9	/	-6.6	i	i	/	/
Cc1cc(C(F)(F)F)c2c(N)c(C(=O)NCc3ccc(Cl)cc3)sc2n1	23.5*	/	/	9.5	/	/	23.1*	21.3*
COC(=O)c1ccc(C)c(NC(=O)CSc2sc3c(O)cc(=O)[nH]c3c2C#N)c1	1.5	-0.5	/	6.7	i	i	/	/
